Reference: PubChem BioAssay AID651813 (National Center for Advancing Translational Sciences (NCATS), 2012)
Out of some 2,100 compounds screened, about 1,100 (52%) were called active. Not shown: some 27% with an inconclusive outcome. The call rests on the fitted dose curve; in most records, active means well fitted inhibition curve with a large enough effect; inconclusive means small, poorly fitted or top-dose-only effect; inactive means no such curve, though single readings can be large or run the other way. The set was probably picked from earlier hits. The list shows a part of the results.
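Further: hits raise yellow fluorescence by blocking Vif-driven A3G-eYFP degradation; nearly all actives have a fitted effect of over 70% in size.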
Potency means the concentration at half of the fitted maximal effect.
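Wherever max response is given: max response given as percent of control signal.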

These molecules were tested against DNA dC->dU-editing enzyme APOBEC-3G (Homo sapiens) (UniProt Q9HC16) (assay: qHTS for inhibitors of Vif-A3G interactions: Cherry picks counterscreen). Settings: HeLa A3G-eYFP + Vif (tagged APOBEC3G with the HIV-1 protein that degrades it), eYFP fluorescence, 24 h.
DNA dC->dU-editing enzyme APOBEC-3G (Homo sapiens), sequence (Q9HC16 whole entry, looked up): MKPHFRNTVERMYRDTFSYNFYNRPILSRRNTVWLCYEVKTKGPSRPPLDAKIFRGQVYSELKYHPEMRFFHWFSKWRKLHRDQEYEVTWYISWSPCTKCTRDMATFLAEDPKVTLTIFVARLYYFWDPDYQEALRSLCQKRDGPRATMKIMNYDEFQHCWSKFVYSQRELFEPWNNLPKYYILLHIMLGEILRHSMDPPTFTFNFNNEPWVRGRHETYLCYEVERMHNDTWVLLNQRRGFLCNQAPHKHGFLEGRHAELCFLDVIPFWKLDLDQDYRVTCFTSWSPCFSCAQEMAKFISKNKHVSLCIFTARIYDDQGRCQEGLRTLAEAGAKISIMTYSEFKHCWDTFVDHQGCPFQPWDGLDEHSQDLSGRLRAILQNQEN
Method in brief: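 Readout is eYFP fluorescence (488 nm excitation, 500-530 nm emission) measured on Acumen Explorer after 24 h compound exposure, several concentrations, at 37 deg C. Cells: HeLa stably co-expressing Vif and C-terminally eYFP-tagged A3G; MG132 positive control.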
For `CCOc1cc(S(=O)(=O)NCc2ccc(OC)cc2)c(OCC)cc1-n1cnnn1`, the Potency was 8.86 µM (active).
For `CCCCN1C(=O)/C(=C/C=C2/CC(C)(C)CN2C)SC1=S`, the max response was 54.7% (inactive).
In the case of `Oc1ccc(C=NNC(=S)Nc2ccc(F)cc2)c(O)c1`, the max response is reported as -25.9% (inactive).
For `O=C1c2ccccc2C(=O)c2cc(N3CCCCC3)ccc21`, the Potency was 6.27 µM (active).
For `COc1cccc2nccc(/C=C/c3ccc(N(C)C)cc3)c12`, the Potency was 18.4 µM (active).
In the case of `C[C@H](O)[C@@H]1CN2CCc3c([nH]c4ccccc34)[C@@H]2C[C@@H]1N(C)C(=O)c1ccco1`, the Potency is reported as 12.5 µM (active).
With `COc1ccc(NC(=O)C2Cc3c(-c4cccc(C(C)=O)c4)ccnc3O2)cc1` (centres undefined) the Potency was 3.96 µM (active).
In the case of `COc1ccc(-n2c(O)c(/C=N/NS(=O)(=O)c3ccc(C)c([N+](=O)[O-])c3)c3ccccc3c2=O)cc1OC`, the Potency is reported as 4.61 µM (active).
`CC(C)N1CCc2c(sc(NC(=O)c3ccc(S(=O)(=O)N4CCOCC4)cc3)c2C#N)C1` was tested, and the Potency was 8.2 µM (active).
For `CC(C)Cn1c(N)c(C(=O)COC(=O)c2ccc([N+](=O)[O-])o2)c(=O)n(C)c1=O`, the max response was 8.96% (inactive).
`CCOc1ccccc1C(=O)Nc1c(C(=O)Nc2ccc(F)cc2)oc2ccccc12` was tested, and the Potency was 2.06 µM (active).
For `Nc1nc(-c2cc(O)ccc2[N+](=O)[O-])cc(-c2ccccc2)c1[N+](=O)[O-]`, the Potency was 14 µM (active).
For `CCOc1cc(C#N)c(NC(=O)c2cccnc2)cc1OCC`, the Potency was 7.04 µM (active).
In the case of `CNc1ccc(/C=C/c2ccnc3ccccc23)cc1`, the Potency is reported as 16.4 µM (active).
For `COc1cc(/C=N/Nc2ccc(Cl)nn2)cc(OC)c1O`, the max response was -0.979% (inactive).
In the case of `CCCCn1c(NC(=O)c2ccco2)c(S(=O)(=O)c2ccc(C)cc2)c2nc3ccccc3nc21`, the Potency is reported as 20.6 µM (active).
With `COc1c(-c2ccc(O)c(O)c2)oc2cc(O)cc(O)c2c1=O` the Potency was 7.9 µM (active).
With `Cc1noc(C)c1CSc1nc2ccccc2c(=O)n1-c1ccccc1` the Potency was 4.98 µM (active).
`COc1ccc(C(=O)/C=C2/c3ccccc3CC(C)(C)N2C)cc1` was tested, and the Potency was 12.5 µM (active).
In the case of `O=C(Cn1ncc(Cl)c(Cl)c1=O)NC(=O)NC1CCCCC1`, the Potency is reported as 14 µM (active).
For `O=C(N/N=C/C=C/c1ccco1)c1ccncc1`, the max response was 0.191% (inactive).
In the case of `CCOC(=O)c1csc(NC(=O)c2cc(-c3ccccn3)nc3ccccc23)n1`, the max response is reported as -7.52% (inactive).
With `O=C(/C=C/c1ccncc1)c1cc(Cl)ccc1O` the max response was -22.8% (inactive).
`COc1cc(N2CCCC2)c(OC)cc1/C=C(/C#N)c1ccc(F)cc1` was tested, and the Potency was 8.2 µM (active).
For `O=Cc1s/c(=N\S(=O)(=O)c2ccccc2)n(CCCCl)c1Cl`, the Potency was 8.2 µM (active).
For `O=C1[C@@H]2[C@@H](CN3CN(c4ccccc4)N=C(c4ccccc4)[C@@]23c2ccccc2)C(=O)N1c1ccccc1`, the max response was 3.63% (inactive).
In the case of `CSc1nc2ccccc2cc1/C=C(\C#N)c1cccc(C)c1`, the Potency is reported as 12.5 µM (active).
In the case of `CCn1c(/C=C/c2ccc([N+](=O)[O-])o2)nc2ccccc2c1=O`, the Potency is reported as 20.6 µM (active).
With `N#C/C(=C\c1ccc(Cl)cc1)c1nc2ncccc2[nH]1` the max response was -13.6% (inactive).
`Nc1c(C(=O)c2ccccc2)sc2nsc(SCCN3CCOCC3)c12` was tested, and the Potency was 4.61 µM (active).
`Cc1ccc(S(=O)(=O)Nc2cc(-c3nn(C)c(=O)c4ccccc34)ccc2N2CCOCC2)cc1` was tested, and the Potency was 15.8 µM (active).
`COc1ccc2nc3ccccc3nc2c1NC(=O)c1ccc(Cl)cc1` was tested, and the Potency was 18.4 µM (active).
`CCc1ccc(/C=N/NC(=O)c2cc(-c3ccncc3)nc3ccccc23)s1` was tested, and the Potency was 3.53 µM (active).
In the case of `CCOc1ccc(C(C)=O)cc1COc1cccnc1[N+](=O)[O-]`, the Potency is reported as 12.5 µM (active).
With `Cc1ccc(/C=N/NC(=O)C2COc3ccccc3O2)s1` (centres undefined) the Potency was 7.9 µM (active).
With `CN(C)c1ccc(/C=C2\C(=N)N3N=C(CC(=O)N4CCCCC4)SC3=NC2=O)cc1` the Potency was 4.61 µM (active).
In the case of `COc1ccc(-c2[nH]ncc2N=Nc2ccccc2)cc1`, the Potency is reported as 8.86 µM (active).
In the case of `O=C(CN1C(=O)CSc2ncccc21)Nc1cccc(Cl)c1`, the Potency is reported as 23.1 µM (active).
`Nc1c(C(=O)N/N=C/c2ccc(F)cc2)oc2nc(-c3ccccc3)cc(-c3ccco3)c12` was tested, and the Potency was 6.27 µM (active).
In the case of `O=C(NC(=S)N1CCN(C2CCCCC2)CC1)c1ccccc1`, the max response is reported as -11.9% (inactive).
`CC1Sc2ccc(C(=O)NCc3ccccn3)cc2NC1=O` (centres undefined) was tested, and the max response was 3.16% (inactive).
For `COc1cc(C(=O)Nc2nnc(Cc3ccccc3)s2)cc(OC)c1OC`, the Potency was 12.5 µM (active).
In the case of `CCN(CC)c1ccc(/C=c2/sc3nnc(-c4ccccc4C)n3c2=O)cc1`, the Potency is reported as 23.1 µM (active).
`COc1ccc(C)c(Cn2c(-c3nonc3N)nc3ccccc32)c1` was tested, and the Potency was 3.14 µM (active).
`Cc1ccc(/C=C2/NC(=O)N(Cc3ccccc3)C2=O)s1` was tested, and the Potency was 20.6 µM (active).
With `CCOC1=C/C(=C/c2c(N)n3nc(-c4ccccc4)sc3nc2=O)C=CC1=O` the max response was 19.6% (inactive).
`CCCN1CCC(=NNc2ccc(S(=O)(=O)N3CCOCC3)cc2[N+](=O)[O-])CC1` was tested, and the Potency was 14 µM (active).
With `CSc1cccc(NC(=O)c2cc3c(COC(C)=O)cnc(C)c3oc2=O)c1` the max response was 2.84% (inactive).
`N#C/C(=C\c1cccc(O)c1)c1nc2ccccc2o1` was tested, and the Potency was 7.04 µM (active).
In the case of `OCCCn1c(C2CCCN2c2nc(-c3ccc(F)cc3)cs2)nc2cc(Cl)c(N3CCCCC3)cc21` (centres undefined), the Potency is reported as 16.4 µM (active).
For `Cc1ccc(C=Nc2ccccc2C(N)=O)s1`, the Potency was 2.5 µM (active).
With `CCCOc1ccccc1C1CC(=O)NC2=C1C(=O)CCC2` (centres undefined) the Potency was 6.27 µM (active).
`N#CCc1ccc(NC(=O)/C=C/c2ccc([N+](=O)[O-])o2)cc1` was tested, and the Potency was 13 µM (active).
`CC#Cc1cc2c(cc1O)CCC1C2CCC2(C)C(O)CCC12` (centres undefined) was tested, and the Potency was 4.44 µM (active).
`O=C1Nc2ccc(Br)cc2C12NNc1ccccc1O2` (centres undefined) was tested, and the Potency was 15.8 µM (active).
With `O=C(CCCCl)Oc1ccc2cc(-c3ccc4ccccc4n3)c(=O)oc2c1` the max response was 32.5% (inactive).
In the case of `Cc1ccc(-n2nc3c(N4CCCC(C(=O)NCc5ccccc5C)C4)nnc(C)c3c2C)cc1` (centres undefined), the max response is reported as -1.78% (inactive).
In the case of `CN1CCN(c2nc3ccccc3nc2NS(=O)(=O)c2ccc(Br)cc2)CC1`, the max response is reported as -6.45% (inactive).
For `O=C(NCc1ccccc1Cl)c1cccc2c1C(=O)c1ccc(-c3ccc(OC(F)(F)F)cc3)cc1S2(=O)=O`, the Potency was 18.4 µM (active).
For `COc1ccc(C2CC(c3ccncc3)=NN2c2ccc(S(N)(=O)=O)cc2)cc1` (centres undefined), the Potency was 5.17 µM (active).
`COc1cc2nc(/C=C/c3ccc(N(C)C)cc3)sc2cc1SC` was tested, and the Potency was 5.17 µM (active).
In the case of `CC(NC(=S)Nc1cccc(C(F)(F)F)c1)C(C)(C)C` (centres undefined), the max response is reported as 21.6% (inactive).
`COc1cccc(NC(=O)c2oc3ccc(S(=O)(=O)N4CCC5(CC4)OCCO5)cc3c2C)c1` was tested, and the Potency was 23.1 µM (active).
With `Cc1ccc(-c2cc(NC=O)c3ncc(-c4cnn(C)c4)n3c2)cc1` the Potency was 3.14 µM (active).
For `Cc1ccc(C)c2nc3sc(C(=O)N4CCOCC4)c(N)c3cc12`, the Potency was 17.7 µM (active).
With `CCCC(=O)NC(c1ccc(OC)cc1)c1ccc2cccnc2c1O` (centres undefined) the max response was -9.5% (inactive).
`CCOc1ccccc1Nc1nnc(-c2cc3cc(OC)ccc3oc2=O)s1` was tested, and the Potency was 5.17 µM (active).
In the case of `O=C(c1[nH]c(C(F)(F)F)nc1-c1ccccc1)N1CCN(c2ccccc2)CC1`, the Potency is reported as 3.53 µM (active).
With `Cc1ccc2c(c1C)NC(=O)CC(c1ccccc1O)=N2` the max response was -6.13% (inactive).
In the case of `COc1ccc(C2C(C#N)=C(N)Oc3c2ccc2cccnc32)cc1OC` (centres undefined), the Potency is reported as 1.77 µM (active).
With `Cc1cccc2[nH]cc(/C=C3/C=Nc4ccccc43)c12` the Potency was 18.4 µM (active).
In the case of `CC(C)CC(=O)NC(=S)N(Cc1ccccc1)Cc1ccccc1`, the max response is reported as -12.5% (inactive).
In the case of `CC(=O)c1cc(NC(=O)c2ccc(C)cc2)c(=O)oc1/C=C/N(C)C`, the Potency is reported as 14.6 µM (active).
`COc1cc(/C=C(/C#N)c2nc3ccccc3[nH]2)ccc1OCC(=O)Nc1ccccc1C(C)C` was tested, and the Potency was 13 µM (active).
With `Cc1ccc(/C=N/NC(=O)c2ccc3ccccc3c2)s1` the Potency was 1.58 µM (active).
`Nc1[nH]c2cc([N+](=O)[O-])ccc2c1-c1ccccn1` was tested, and the Potency was 4.61 µM (active).
For `CCCCN1C(=O)/C(=C2/Sc3ccccc3N2C)S/C1=N\c1ncn[nH]1`, the Potency was 20.6 µM (active).
For `O=C1/C(=C\c2cc([N+](=O)[O-])ccc2O)SC(=S)N1Cc1ccc(Cl)cc1`, the Potency was 18.4 µM (active).
`CCN1C(=O)/C(=C/c2ccc(N3CCCC3)cc2)NC1=S` was tested, and the max response was 47.9% (inactive).
With `COc1ccc(OC)c(C2CC(=O)c3c([nH]c(C(=O)OCC4CCCO4)c3C)C2)c1` (centres undefined) the Potency was 5.59 µM (active).
In the case of `C=CCOc1ccc2nc(NC(=O)OC)[nH]c2c1`, the Potency is reported as 2.23 µM (active).
`O=c1c2ccccc2nc(/C=C/c2ccc([N+](=O)[O-])o2)n1CCCO` was tested, and the Potency was 10.3 µM (active).
For `Cc1cc(N2CCCC2)ccc1/C=C1/C(=O)N(C)C(=S)N1C`, the max response was 40% (inactive).
For `CSc1nc2ccccc2cc1/C=C(\C#N)c1ccccc1`, the Potency was 6.27 µM (active).
`O=Cc1sc(Nc2ccccc2)nc1Cl` was tested, and the Potency was 20.6 µM (active).
`COc1cccc(CNCCSc2nnnn2C)c1OCc1ccc(F)cc1` was tested, and the max response was 2.02% (inactive).
`Cc1ccc2c(Cl)c(C)c(N3CCCC3)nc2n1` was tested, and the max response was -28.8% (inactive).
`O=C(Cn1nc2c(cc1=O)CCCC2)NCc1ccc(Cl)cc1` was tested, and the Potency was 13 µM (active).
For `COc1ccc(NC(=O)c2oc3ccc(S(=O)(=O)N4CCOCC4)cc3c2C)cc1`, the max response was 9.65% (inactive).
`CN(C)c1ccc(C=C2SC(=S)N(Cc3ccco3)C2=O)cc1` was tested, and the Potency was 3.53 µM (active).
`COC(=O)c1ccc(Oc2cc(C)nc(SC)n2)cc1` was tested, and the Potency was 8.86 µM (active).
With `COc1cc(Cl)c(C)cc1NC(=O)CN1CCN(C(=O)C2CC2)CC1` the max response was -28.2% (inactive).
In the case of `COc1ccccc1Nc1nnc(SCC2CCCCO2)s1` (centres undefined), the Potency is reported as 17.7 µM (active).
In the case of `Cn1nnc2c[n+](CC(=O)c3ccc(Cl)cc3)cc(Br)c21`, the Potency is reported as 19.8 µM (active).
